Hits are enriched below; roughly 27% of the tested compounds scored in any of these assays.
CYP2C9 act = increases human cytochrome P450 2C9 activity; hit rate 1.4% among 96,000; activation factor at 5 µM; recombinant CYP2C9, luciferin-H conversion, luminescence; stronger effect = higher value; factor 1 = untreated enzyme, 0 = blocked; P11712; AID 1024;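 active = activation factor of 2 or more for CYP2C9 at a 5 µM dose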;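 also: 0 = sulfaphenazole-blocked wells and 1 = vehicle-only wells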
Target sequence (P11712 whole entry, looked up): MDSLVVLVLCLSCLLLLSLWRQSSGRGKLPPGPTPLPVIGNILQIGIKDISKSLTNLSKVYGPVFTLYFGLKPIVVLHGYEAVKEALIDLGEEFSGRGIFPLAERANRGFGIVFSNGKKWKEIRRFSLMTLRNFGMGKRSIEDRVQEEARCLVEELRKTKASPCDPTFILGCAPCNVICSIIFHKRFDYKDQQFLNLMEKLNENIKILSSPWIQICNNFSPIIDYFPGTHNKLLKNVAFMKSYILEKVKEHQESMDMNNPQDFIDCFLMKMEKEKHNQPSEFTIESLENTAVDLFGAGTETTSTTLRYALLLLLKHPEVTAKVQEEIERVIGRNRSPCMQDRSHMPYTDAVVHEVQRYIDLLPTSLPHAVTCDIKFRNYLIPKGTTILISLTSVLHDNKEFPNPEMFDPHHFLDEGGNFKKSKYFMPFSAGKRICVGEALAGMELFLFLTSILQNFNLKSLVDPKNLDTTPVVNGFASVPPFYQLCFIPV
CYP2C19 act = increases human CYP2C19 enzyme activity. P33261. recombinant CYP2C19, luciferin-H EGE luminescence; stronger effect = higher value; 0 = fully inhibited enzyme, 1 = untreated enzyme. activation factor at 5 µM. 96,000 tested, under 10 active. AID 1025;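 active = activation factor of at least 2 at 5 µM in the primary screen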;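 also: 0 = wells with 2.5 mM tranylcypromine and 1 = vehicle-only wells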
CYP2C9 inh = blocks human cytochrome P450 2C9. hit rate 20% among 96,000. AID 777. inhibition, % at 5 µM. P11712. CYP2C9 Supersomes, luciferin-H conversion, luminescence;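 active = blocking of liver enzyme CYP2C9 beyond about 50% at 5 µM, limit read from the data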
sEH act = soluble epoxide hydrolase (human) activation; activation, % at 2 µM; purified human sEH enzymatic activity, activator screen; hit rate 0.04% among 91,000; P34913; in the data active = activation above about 37%
sEH inhibitor = soluble epoxide hydrolase (human) inhibition; inhibition, % at 2 µM; recombinant human sEH enzymatic activity assay; hit rate 0.34% among 91,000; in the data active = inhibition above about 80%
CYP2C19 inh = inhibitors of human CYP2C19. P33261. CYP2C19 Supersomes, luciferin-H EGE luminescence, 30 min. inhibition, % at 5 µM. hit rate 21% among 96,000;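 active = CYP2C19 inhibition above a set limit at 5 µM in the primary screen, cut at about 50% in these data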;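 also: plate controls were negative control wells for no effect and 2.5 mM tranylcypromine positive control for full effect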
* hit, by the source's call; · = not tested or not shown.

SMILES | CYP2C9 act | CYP2C19 act | CYP2C9 inh | sEH act | sEH inhibitor | CYP2C19 inh
COc1ccc(CN(Cc2ccc(OC)cc2)S(=O)(=O)c2ccc(-n3cnnn3)c(C)c2)cc1 | · | · | · | 6.3 | -1.2 | ·
Cc1cc(C)n2cc(CSc3ncccc3C(=O)O)nc2n1 | 1.1 | 1.2 | -14.4 | 3.4 | -3.3 | -17.3
O=C(NC1CCCCC1)N1CCCC1 | · | · | · | 10.4 | -7.2 | ·
CC(C)(C)NS(=O)(=O)c1ccc(CCC(=O)N2CCCCC2)cc1 | 0.6 | 0.4 | 39.4 | -8.6 | 10.8 | 60.7*
CC1Cc2ccccc2N1C(=O)CN(C)S(=O)(=O)c1cccc2cccnc12 (stereo unspecified) | 1.9 | 0.7 | -88.5 | 5.1 | -6.1 | 27.4
CN1CCN(C(=O)c2ccccc2NC(=O)Cc2ccccc2)CC1 | 1 | 0.9 | 2.7 | -2.5 | 5.4 | 5.0
CCOc1ccc(-c2noc(CCC(N)=O)n2)cc1OCC | 1.1 | 1.1 | -10.2 | · | · | -10.9
CN(C)/C=N/C(=S)Nc1ccc(Br)cc1F | 0.8 | 0.4 | 22.7 | -4.4 | 5.7 | 58.9*
O=C(Nc1ccccc1)N(CCc1nc2ccccc2[nH]1)C1CCCC1 | 0.9 | 0.9 | 10.1 | 15.4 | -18.3 | 11.6
CCc1ccccc1S(=O)(=O)Cc1ccc(C(=O)NCc2ccc3c(c2)OCO3)o1 | 0 | 0.5 | 95.4* | -14.9 | 16.8 | 54.2*
Cc1ccc(C)c(Cn2nnc3c(=O)[nH]c(C(=O)NCC4CCCO4)nc32)c1 (stereo unspecified) | · | · | · | -0.1 | 1.4 | ·
O=C(Cc1cc(=O)[nH]c(=O)[nH]1)NCCN1CCOCC1 | · | · | · | -1.8 | 0.6 | ·
COc1ccccc1NC(=O)C1=C(C)NC(=O)NC1c1cccc(OC)c1OC (stereo unspecified) | 1.1 | 1 | -13.0 | 7.9 | -7.2 | -0.9
N#Cc1nc(Cc2cccc3ccccc23)oc1NCC1CCCO1 (stereo unspecified) | 0.3 | 0.2 | 71.8* | 3.3 | -1.6 | 83.6*
COc1ccc(CC2CCOC2=O)cc1 (stereo unspecified) | 1 | 0.2 | 3.2 | 2.0 | -1.4 | 76.5*
O=c1cc2c(nn1Cc1ccc(Cl)cc1)-c1ccccc1CC2 | 0 | 0 | 97.4* | -1.8 | 2.0 | 97.4*
CCCCOCP(=O)(CCCC)COCCCC | 1 | 0.9 | 0.2 | -0.2 | -1.7 | 13.1
COc1ccc(CN2C(=O)CN=C2Nc2cc(C)ccc2C)cc1 | 0.4 | 0.7 | 57.4* | -3.9 | 5.2 | 26.5
CC(C)Oc1ccc(C(=O)NCc2cccs2)cc1 | 0.7 | 0.3 | 31.9 | -11.9 | 12.7 | 70.5*
O=C1C=C(NCCN2CCOCC2)CC(c2ccccc2)C1 (stereo unspecified) | 1 | 0.9 | -1.7 | -2.7 | 1.5 | 7.9
CCN(CC)CC(O)Cn1c2ccccc2c2ccccc21 (stereo unspecified) | 1 | 0.9 | 0.6 | 10.3 | -6.0 | 9.1
C(=N\Nc1nc2ccccc2s1)/c1cccs1 | 0.9 | 0.7 | 11.8 | -4.7 | 4.7 | 29.5
CC1C(=O)C(C)C(c2ccco2)NC1c1ccco1 (stereo unspecified) | 1.3 | 0.1 | -28.6 | · | · | 93.6*
O=C(Nc1ccccc1-c1nnc(SCc2ccccc2Cl)o1)c1ccccc1 | 0.4 | 0.9 | 55.0* | 10.8 | -10.3 | 5.0
CC1CCCCN1CC(=O)Nc1sccc1C#N (stereo unspecified) | 0.7 | 0.6 | 31.0 | -11.4 | 9.9 | 41.0
SMILES | CYP2C9 act | CYP2C19 act | CYP2C9 inh | sEH act | sEH inhibitor | CYP2C19 inh
CCCCN1C(=O)C(O)(CC(=O)c2ccco2)c2cc(Br)ccc21 (stereo unspecified) | 0.6 | 0.3 | 39.1 | · | · | 67.2*
COC(=O)C1=C(C)NC(=O)NC1c1cccc(OC)c1OCc1ccccc1 (stereo unspecified) | 0.2 | 0.8 | 76.7* | 17.6 | -15.4 | 19.4
O=C(CN(Cc1ccco1)C(=O)CCC(=O)Nc1nccs1)NCc1ccccc1 | · | · | · | 2.6 | -0.1 | ·
Cn1c(SCC(=O)NCCc2ccccc2)nnc1-c1ccco1 | 1.1 | 1.1 | -14.6 | 15.4 | -13.3 | -6.7
O=C(CN(Cc1ccccc1)S(=O)(=O)c1ccc(Br)cc1)NCc1ccco1 | 0.3 | 0.7 | 66.2* | -0.4 | 2.7 | 31.8
CCOc1ccc(C2N(c3cc(Cl)ccc3OC)C(=O)C3CCCN32)cc1OC (stereo unspecified) | 1.3 | 0.3 | -34.5 | -1.0 | -1.7 | 72.0*
COc1ccc(Cn2c(=O)sc3ccccc32)cc1 | 0.3 | 0.5 | 68.4* | · | · | 50.5*
Cc1onc(-c2ccccc2Cl)c1C(=O)N1CCc2ccccc21 | 0.7 | 0.3 | 33.6 | 2.6 | -4.1 | 69.3*
Cn1nnc2cc(C(=O)N3CCCCCC3)ccc21 | · | · | · | -0.4 | 4.2 | ·
CSc1ccccc1NC(=O)C1CCCO1 (stereo unspecified) | 1.3 | 1.1 | -29.1 | · | · | -10.4
Cc1nnc(SCCn2c(N3CC(C)CC(C)C3)nc3c2c(=O)[nH]c(=O)n3C)s1 (stereo unspecified) | 0.4 | 0.6 | 60.8* | -10.2 | 10.5 | 41.4
Cc1coc(C)c1C(=O)CC1(O)C(=O)N(CCc2ccccc2)c2ccccc21 (stereo unspecified) | 0.6 | 0.6 | 44.8 | 0.1 | 3.4 | 42.0
COc1ccc(NC(=O)CSc2nc(C)c3c(c2C#N)CCCC3)cc1 | 0.8 | 0.8 | 21.0 | -14.3 | 17.2 | 19.9
COc1ccccc1CNS(=O)(=O)c1c(C)[nH]c(=O)[nH]c1=O | 1.1 | 0.8 | -11.9 | -4.8 | 2.6 | 15.1
O=C(CSc1nc2ccccc2c(=O)[nH]1)c1ccccc1 | · | · | · | 1.9 | 3.8 | ·
Cc1ccc(S(=O)(=O)N2CCCC2C(=O)Nc2nc3ccccc3s2)cc1 (stereo unspecified) | 0.1 | 0 | 85.5* | 17.3 | -14.1 | 96.8*
O=C1CN=C(Nc2cccc(C(F)(F)F)c2)N1C1CCCC1 | 0.2 | 0.3 | 81.6* | 4.8 | -3.6 | 71.8*
COc1cc(S(=O)(=O)NC2CCCC2)ccc1Cl | 3* | 0.1 | -202.4 | -3.4 | 5.8 | 93.7*
CC(C)Sc1nc2sc(-c3ccccc3)cc2c(=O)n1N | 0.7 | 0.7 | 32.3 | 2.0 | -5.1 | 27.3
COc1ccc2oc(-c3ccccc3)c(C(N)=O)c2c1 | 1.1 | 0.8 | -11.3 | · | · | 20.9
Cc1ccc(S(=O)(=O)Cn2nnnc2CN(Cc2ccco2)CC2CCCO2)cc1 (stereo unspecified) | 0.1 | 0.2 | 91.2* | -1.2 | 3.7 | 84.4*
Cc1cc(OCc2nn[nH]n2)c2c(-c3ccccc3)cc(=O)oc2c1 | 0.3 | 0.6 | 70.6* | 7.5 | -5.3 | 39.6
Cc1ccc(-c2nc(-c3ccccc3)no2)c(Cl)c1 | 1.1 | 1.1 | -14.2 | -27.3 | 26.6 | -13.9
COc1cc(OC)cc(C(=O)N2CCN=C2SCc2cccnc2)c1 | 0.1 | 0 | 90.5* | -3.2 | 1.6 | 99.5*
CC1=C(C(=O)OC(C)C)C(c2cccnc2)C2=C(CCCC2=O)N1 (stereo unspecified) | 0.7 | 0.5 | 32.3 | 11.1 | -9.5 | 46.5
CCCCCOC(=O)Cc1c(O)c2ccccc2n(C)c1=O | 0.6 | 0.2 | 44.3 | · | · | 78.9*
